From PMC12820563, “FoxP3 forms a head-to-head dimer in vivo and stabilizes its multimerization on adjacent microsatellites”
Whole data set: some 16,000 sequences, median “rpm ratio (pull-down/input)” near 0.5, cut for the highest 2% near 5.5. Shown is part of a subset that was picked to be rich in the highest values.

biological target: T1, MBP-FoxP3dN (Mus musculus, UniProt Q99JB6 188-423); test: PD-seq (MBP pull-down with sequencing); 20 mM Tris-HCl pH 7.5, 100 mM NaCl, 1.5 mM MgCl2, 0.4 uM protein, 0.1 uM dsDNA library, 30 min, room temperature, amylose pull-down; high values mean tight binding; details: protein: recombinant; tags: His6-MBP; chain copies: 2; dsDNA, one strand shown
T1 sequence: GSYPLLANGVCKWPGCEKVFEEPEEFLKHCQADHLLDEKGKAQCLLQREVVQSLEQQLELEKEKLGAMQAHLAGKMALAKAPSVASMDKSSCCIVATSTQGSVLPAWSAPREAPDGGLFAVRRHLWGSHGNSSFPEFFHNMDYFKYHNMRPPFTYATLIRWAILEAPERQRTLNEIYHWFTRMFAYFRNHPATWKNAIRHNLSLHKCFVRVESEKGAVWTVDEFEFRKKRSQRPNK
Method in brief: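 Binding is reads-per-million enrichment of pull-down over input, with replicates pooled. It comes from 30 min room-temperature incubation in Tris pH 7.5 buffer with NaCl and MgCl2 of 0.4 µM His6-MBP-tagged, N-terminally truncated mouse FoxP3 or FoxP1 fragment from E. coli with 0.1 µM Klenow-filled degenerate double-stranded DNA library, followed by amylose resin capture, three washes and Illumina sequencing of the released DNA.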

Sequence	binding signal
GATGATTGTTCTCCCAGCTGATGAATTTCGCGAGTCGAGTAAACAAATTTTCCTAATCTTTCTGTTCAAGCGCCATCTAC	0.675 RPM ratio (pull-down/input)
GATGATTGTTCTCCCAGCTGATGAATTTTGCGCGTCGAGTAAACAAATTTTCCTAATCTTTCTGTTCAAGCGCCATCTAC	3.39 RPM ratio (pull-down/input)
GATGATTGTTCTCCCAGCTGATGAATTGTGTTGATCGAGTAAACAAATTTTCCTAATCTTTCTGTTCAAGCGCCATCTAC	7.06 RPM ratio (pull-down/input)
GATGATTGTTCTCCCAGCTGATGAATTTATCGAATCGAGTAAACAAATTTTCCTAATCTTTCTGTTCAAGCGCCATCTAC	0.374 RPM ratio (pull-down/input)
GATGATTGTTCTCCCAGCTGATGAATTTCGCTTGTCGAGTAAACAAATTTTCCTAATCTTTCTGTTCAAGCGCCATCTAC	3.29 RPM ratio (pull-down/input)
GATGATTGTTCTCCCAGCTGATGAATTGGACCATTCGAGTAAACAAATTTTCCTAATCTTTCTGTTCAAGCGCCATCTAC	0.374 RPM ratio (pull-down/input)
GATGATTGTTCTCCCAGCTGATGAATTTGCGGCATCGAGTAAACAAATTTTCCTAATCTTTCTGTTCAAGCGCCATCTAC	1.14 RPM ratio (pull-down/input)
GATGATTGTTCTCCCAGCTGATGAATTTTATTTATCGAGTAAACAAATTTTCCTAATCTTTCTGTTCAAGCGCCATCTAC	6.95 RPM ratio (pull-down/input)
GATGATTGTTCTCCCAGCTGATGAATTCAGATGTTCGAGTAAACAAATTTTCCTAATCTTTCTGTTCAAGCGCCATCTAC	1.06 RPM ratio (pull-down/input)
GATGATTGTTCTCCCAGCTGATGAATTTGTTAGCTCGAGTAAACAAATTTTCCTAATCTTTCTGTTCAAGCGCCATCTAC	6.55 RPM ratio (pull-down/input)
GATGATTGTTCTCCCAGCTGATGAATTGTGCGTGTCGAGTAAACAAATTTTCCTAATCTTTCTGTTCAAGCGCCATCTAC	6.18 RPM ratio (pull-down/input)
GATGATTGTTCTCCCAGCTGATGAATTACAACTCTCGAGTAAACAAATTTTCCTAATCTTTCTGTTCAAGCGCCATCTAC	0.948 RPM ratio (pull-down/input)
GATGATTGTTCTCCCAGCTGATGAATTTGTATTATCGAGTAAACAAATTTTCCTAATCTTTCTGTTCAAGCGCCATCTAC	5.3 RPM ratio (pull-down/input)
GATGATTGTTCTCCCAGCTGATGAATTTTATATATCGAGTAAACAAATTTTCCTAATCTTTCTGTTCAAGCGCCATCTAC	1.65 RPM ratio (pull-down/input)
GATGATTGTTCTCCCAGCTGATGAATTCTTTTGTTCGAGTAAACAAATTTTCCTAATCTTTCTGTTCAAGCGCCATCTAC	0.487 RPM ratio (pull-down/input)
GATGATTGTTCTCCCAGCTGATGAATTTAGTTTCTCGAGTAAACAAATTTTCCTAATCTTTCTGTTCAAGCGCCATCTAC	2.13 RPM ratio (pull-down/input)
GATGATTGTTCTCCCAGCTGATGAATTTGCCATGTCGAGTAAACAAATTTTCCTAATCTTTCTGTTCAAGCGCCATCTAC	1.45 RPM ratio (pull-down/input)
GATGATTGTTCTCCCAGCTGATGAATTTGTTGTATCGAGTAAACAAATTTTCCTAATCTTTCTGTTCAAGCGCCATCTAC	7.55 RPM ratio (pull-down/input)
GATGATTGTTCTCCCAGCTGATGAATTGTTAGTGTCGAGTAAACAAATTTTCCTAATCTTTCTGTTCAAGCGCCATCTAC	4.19 RPM ratio (pull-down/input)
GATGATTGTTCTCCCAGCTGATGAATTGGGTGAGTCGAGTAAACAAATTTTCCTAATCTTTCTGTTCAAGCGCCATCTAC	0.443 RPM ratio (pull-down/input)

Sequence	binding signal
GATGATTGTTCTCCCAGCTGATGAATTAGTACAGTCGAGTAAACAAATTTTCCTAATCTTTCTGTTCAAGCGCCATCTAC	0.484 RPM ratio (pull-down/input)
GATGATTGTTCTCCCAGCTGATGAATTGTGTAATTCGAGTAAACAAATTTTCCTAATCTTTCTGTTCAAGCGCCATCTAC	3.19 RPM ratio (pull-down/input)
GATGATTGTTCTCCCAGCTGATGAATTCAATTAGTCGAGTAAACAAATTTTCCTAATCTTTCTGTTCAAGCGCCATCTAC	1.25 RPM ratio (pull-down/input)
GATGATTGTTCTCCCAGCTGATGAATTGCTTTGGTCGAGTAAACAAATTTTCCTAATCTTTCTGTTCAAGCGCCATCTAC	1.08 RPM ratio (pull-down/input)
GATGATTGTTCTCCCAGCTGATGAATTTTTGCCTTCGAGTAAACAAATTTTCCTAATCTTTCTGTTCAAGCGCCATCTAC	2.86 RPM ratio (pull-down/input)
GATGATTGTTCTCCCAGCTGATGAATTAGTTAGGTCGAGTAAACAAATTTTCCTAATCTTTCTGTTCAAGCGCCATCTAC	1.51 RPM ratio (pull-down/input)
GATGATTGTTCTCCCAGCTGATGAATTGTGCATGTCGAGTAAACAAATTTTCCTAATCTTTCTGTTCAAGCGCCATCTAC	7.05 RPM ratio (pull-down/input)
GATGATTGTTCTCCCAGCTGATGAATTTCTCCACTCGAGTAAACAAATTTTCCTAATCTTTCTGTTCAAGCGCCATCTAC	0.272 RPM ratio (pull-down/input)
GATGATTGTTCTCCCAGCTGATGAATTTGTTATCTCGAGTAAACAAATTTTCCTAATCTTTCTGTTCAAGCGCCATCTAC	7.03 RPM ratio (pull-down/input)
GATGATTGTTCTCCCAGCTGATGAATTGGCGTCCTCGAGTAAACAAATTTTCCTAATCTTTCTGTTCAAGCGCCATCTAC	1.06 RPM ratio (pull-down/input)
GATGATTGTTCTCCCAGCTGATGAATTTTTATTATCGAGTAAACAAATTTTCCTAATCTTTCTGTTCAAGCGCCATCTAC	0.779 RPM ratio (pull-down/input)
GATGATTGTTCTCCCAGCTGATGAATTCCGGCGTTCGAGTAAACAAATTTTCCTAATCTTTCTGTTCAAGCGCCATCTAC	1.07 RPM ratio (pull-down/input)
GATGATTGTTCTCCCAGCTGATGAATTGTTTTGTTCGAGTAAACAAATTTTCCTAATCTTTCTGTTCAAGCGCCATCTAC	4.09 RPM ratio (pull-down/input)
GATGATTGTTCTCCCAGCTGATGAATTGCCTCGGTCGAGTAAACAAATTTTCCTAATCTTTCTGTTCAAGCGCCATCTAC	0.565 RPM ratio (pull-down/input)
GATGATTGTTCTCCCAGCTGATGAATTGTTAGTTTCGAGTAAACAAATTTTCCTAATCTTTCTGTTCAAGCGCCATCTAC	4.23 RPM ratio (pull-down/input)
GATGATTGTTCTCCCAGCTGATGAATTTATCTGATCGAGTAAACAAATTTTCCTAATCTTTCTGTTCAAGCGCCATCTAC	0.374 RPM ratio (pull-down/input)
GATGATTGTTCTCCCAGCTGATGAATTTGTGATGTCGAGTAAACAAATTTTCCTAATCTTTCTGTTCAAGCGCCATCTAC	5.62 RPM ratio (pull-down/input)
GATGATTGTTCTCCCAGCTGATGAATTGGGTGTCTCGAGTAAACAAATTTTCCTAATCTTTCTGTTCAAGCGCCATCTAC	1.29 RPM ratio (pull-down/input)
GATGATTGTTCTCCCAGCTGATGAATTCCCTGTGTCGAGTAAACAAATTTTCCTAATCTTTCTGTTCAAGCGCCATCTAC	0.347 RPM ratio (pull-down/input)
GATGATTGTTCTCCCAGCTGATGAATTCAATTGGTCGAGTAAACAAATTTTCCTAATCTTTCTGTTCAAGCGCCATCTAC	2.04 RPM ratio (pull-down/input)
